Screening results deposited in PubChem BioAssay by National Center for Advancing Translational Sciences (NCATS).
Shown are actives, neighbours in structure and some others; about 6.2% of the full set was active somewhere.
VP16 counter: counter-screen for ROR gamma inhibitors: Gal4-VP16 reporter | Potency, µM (titrated, usually from 53.6 µM), inactives show top-dose activity, negative = inhibition, actives largely listed as inhibitors | Drosophila S2 Gal4-VP16 UAS-luciferase, luminescence, 20 h | 3.5% of 310,000 active | AID 2546;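 further: Gal4-VP16 expression switched on by copper sulfate through the metallothionein promoter; nearly all actives have a fitted effect of over 50% in size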
RORg inh: inhibitors of mouse ROR gamma transcriptional activity; Drosophila S2 Gal4-RORgamma UAS-luciferase reporter, 20 h; Potency, µM (titrated, usually from 53.6 µM), for inactives: top-dose activity change, negative = inhibition, most hits filed as inhibitors; 5.4% of 310,000 active; AID 2551; further: nearly all actives have a fitted effect of over 60% in size
Target sequence (P51450 whole entry, looked up, the tested form may be a part): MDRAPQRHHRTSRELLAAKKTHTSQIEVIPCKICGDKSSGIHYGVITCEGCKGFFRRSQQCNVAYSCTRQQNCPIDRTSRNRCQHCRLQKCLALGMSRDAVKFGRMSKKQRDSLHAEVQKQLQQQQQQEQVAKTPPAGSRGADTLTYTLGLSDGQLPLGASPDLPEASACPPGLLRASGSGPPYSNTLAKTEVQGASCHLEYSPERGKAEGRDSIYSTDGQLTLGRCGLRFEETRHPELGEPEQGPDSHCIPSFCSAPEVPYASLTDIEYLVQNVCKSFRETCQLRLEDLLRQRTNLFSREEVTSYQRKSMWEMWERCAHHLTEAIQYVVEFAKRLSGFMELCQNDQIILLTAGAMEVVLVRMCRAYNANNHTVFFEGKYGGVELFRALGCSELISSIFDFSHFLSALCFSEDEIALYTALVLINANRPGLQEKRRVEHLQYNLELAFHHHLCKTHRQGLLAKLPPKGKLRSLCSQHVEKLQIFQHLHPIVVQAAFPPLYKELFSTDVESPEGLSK
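Luciferase reporter read in Schneider cells carrying Gal4-RORγ (mouse) and UAS-Photinus luciferase; cells given compound 1 h before 700 uM copper sulfate induction, then incubated 20 h at ambient temperature.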
Luc counter: counter-screen: inhibitors of Kinase-Glo firefly luciferase | Kinase-Glo luciferase, ATP luminescence, 8 min | Potency, µM (titrated, usually from 38.3 µM), without a hit: at the highest dose activity change, negative = inhibition, usual class: inhibitors | 0.28% of 200,000 active | Q27757 | AID 1379; further: nearly all actives have a fitted effect of over 60% in size
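Compounds were added to a substrate mix at pH 7.2 (50 mM imidazole, 10 uM ATP, within the enzyme's linear range), followed by Kinase-Glo detection reagent; luminescence was measured after 8 minutes at ambient temperature.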
Numbers without * were called inactive; ? = inconclusive; . = no result shown; ! = a repeat was not active; [ ] = dose if it differs, or a comment. The call rests on the fitted dose curve; in most records, active means well fitted curve in the direction sought with a large enough effect; inconclusive means small, poorly fitted or top-dose-only effect, or another doubt; inactive means no such curve, though single readings can be large; an effect the other way counts as inactive or inconclusive. On the % scale 0 is the no-effect control and ±100 the full control effect; potency means the concentration at half of the fitted maximal effect.

SMILES	VP16 counter	RORg inh	Luc counter
CCN(CC)c1ccc(/C=C/[N+](=O)[O-])cc1	-73.3%	8.91µM*	-1.0%
Cc1oc(-c2ccccc2)nc1CN1C(=O)C(C)N=C(c2ccccc2F)c2cc(Cl)ccc21 (configuration not stated)	-10.8%	12.6µM*	-4.4%
C[C@@]12Cc3cnc(-c4ccccc4)nc3C[C@@H]1CC[C@@H]1[C@H]3CC[C@@](C)(O)[C@]3(C)CC[C@@H]12	.	.	-2.6%[7.66 µM]
C[C@@H]1C[C@@H]([C@H](O)CC2CC(=O)NC(=O)C2)C(=O)[C@@H](C)C1	0.0089µM*!	0.316µM*!	-3.8%
CCC(C)C1N=C(c2ccccc2)c2cc(Cl)ccc2N(CC(=O)NCc2ccco2)C1=O (configuration not stated)	-22.0%	13.3%	4.8%
CC/C(=N\Nc1ccccc1)c1c(O)n(C)c(=O)n(C)c1=O	-8.3%	?	2.9%
Oc1cc(Cl)ccc1Cl	-7.5%	17.0%	.
C/C(=N\NC(=S)Nc1ccccc1)c1c(O)n(C)c(=O)n(C)c1=O	?	8.91µM*	-0.4%
S=C=NCc1ccccc1	?	5.62µM*	-3.3%
CC(C)(COCC1CO1)COCC1CO1 (configuration not stated)	-21.3%	-0.7%	.
C#Cc1cccc2c1c(C(=O)c1ccc(Cn3c(C)nc4cnccc43)c(F)c1)cn2C(=O)N(C)C	3.9%	10.1%	.
Clc1ccc(C(Cl)(Cl)Cl)cc1Cl	-4.3%	-0.7%	.
CCNC(C)(C)[C@@H](SS)c1ccc(Br)cc1	.	.	-4.3%[7.66 µM]
C[C@@]12CC[C@H]3[C@@H](CC[C@H]4C[C@@H](O)CC[C@]43C)[C@H]1CC[C@@H]2C(=O)C[C@H](O)C(F)(F)F	.	.	-5.4%[7.66 µM]
C=C1C(=O)O[C@@H]2C[C@@H](C)[C@@H]3C=CC(=O)[C@@]3(C)[C@@H](O)[C@H]12	3.16µM*	3.16µM*	.
O=C(Nc1ccc([As](=O)(O)O)cc1)Nc1cccc(Cl)c1Cl	.	.	-2.5%[7.66 µM]
CC/C(=N\NC(=O)c1ccccc1)c1c(O)n(C2CCCCC2)c(=O)[nH]c1=O	?	14.1µM*	.
CCOC(=O)c1c(NC(=O)c2c(N)n(CCCOC)c3nc4ccccc4nc23)sc2c1CCCC2	?	?	-1.5%
CCC(=NC1CC1)c1c(O)n(C2CCCCC2)c(=O)[nH]c1=O	26.6%	26.1%	4.0%
C[S@@](=O)CCCCN=C=S	-11.4%	3.16µM*	.
COC12C(COC(N)=O)C3=C(C(=O)C(C)=C(N)C3=O)N1CC1C2N1C (configuration not stated)	-13.7%	-35.5%	.
O=C(CCl)Nc1nccs1	12.6µM*	?	.
O=P(O)(O)CCP(=O)(O)O	.	.	-1.3%[7.66 µM]
Nc1nc(N)c(N=Nc2ccc([As](=O)(O)O)c(O)c2)c(N)n1	.	.	-4.1%[7.66 µM]
c1ccc2c(c1)CCCC2	-6.7%	1.7%	.
SMILES	VP16 counter	RORg inh	Luc counter
CCCN1CCCC(c2cccc(O)c2)C1 (configuration not stated)	.	.	-9.7%
O=C(c1ccccc1F)c1cn(Cc2ccccc2)c2ccccc12	-22.1%	?	2.1%
O=C(CCN1CCN(CCO)CC1)N1c2ccccc2Sc2ccc(C(F)(F)F)cc21	-4.2%	43.0%	.
O=S(=O)(O)/C(=C\c1ccccc1)c1ccccc1 (tested in a mixture with another compound)	.	.	-5.4%[7.66 µM]
CC(=O)C1=C(O)[C@@H]2[C@@H]3c4c[nH]c5cccc(c45)C[C@@H]3C(C)(C)N2C1=O	-29.7%	-32.1%	-1.8%
COc1ccc(N2C(=O)CS(=O)C(c3ccccc3)C2=O)cc1 (configuration not stated)	-0.7%[10 µM]	1.26µM*	-0.9%
CN[C@@H]1C[C@H](c2ccc(Cl)c(Cl)c2)c2ccccc21	?	?	-0.1%
c1ccc(-c2ccc(C(c3ccccc3)n3ccnc3)cc2)cc1 (configuration not stated)	?	10µM*!	-2.5%
Cc1ccnc(SCc2nc3ccccc3s2)n1	2.7%	?	-2.9%
C[C@H]1CC[C@@]2(NC1)O[C@@H]1C[C@@H]3[C@@H]4CC=C5C[C@@H](O)CC[C@]5(C)[C@@H]4CC[C@]3(C)[C@H]1[C@@H]2C	.	.	-2.7%[7.66 µM]
O=C(Nc1cccc(OC(=O)N2CCOCC2)c1)N1CCOCC1	7.4%	33.0%	2.2%
O=c1[nH]c(=S)n(Cc2ccc(F)cc2)c(O)c1/C=N/N1CCCCC1	?	11.2µM*	-0.8%
Cc1ccc(S(=O)(=O)N2CCC(=O)N(CCOC(=O)Nc3cccc(Cl)c3)CC2)cc1	4.7%	?	2.8%
CCn1ccnc1CN1CCCC(C(=O)c2ccc(SC)cc2)C1 (configuration not stated)	6.31µM*	1.58µM*	7.9%
CCOCCCn1c(N)c(C(=O)Nc2sc3c(c2C(=O)OC)CCCC3)c2nc3ccccc3nc21	11.2µM*	?	5.3%
Cc1ccc(NC(=O)COC(=O)/C=C/c2ccco2)cc1S(=O)(=O)N(C)C	?	4.3%	-1.1%
CCOC(=O)c1ccc(N=C(c2ccccc2)c2c(O)n(C)c(=O)n(C)c2=O)cc1	5.4%	12.2%	.
Cc1ccc(OP(=O)(Oc2ccc(C)cc2)N2C=Cc3ccccc3[C@H]2C#N)cc1	.	.	-1.8%[7.66 µM]
CC(=O)C1=NOC(CNc2ncc(C(F)(F)F)cc2Cl)C1 (configuration not stated)	-1.8%	?	2.6%
CN1CCC2(CC1)NC(=O)c1ccccc1N2	-6.8%	-5.4%	.
CCn1c(P(C)(=O)O)nc2ccccc21	-1.1%	-1.2%	-0.1%
O=c1ccc2cc(OC3OC(CO)C(O)C(O)C3O)c(O)cc2o1 (configuration not stated)	-22.0%	?	3.3%
CC(=O)OC[C@]12CCC(C)=C[C@H]1O[C@@H]1[C@H](O)[C@@H](OC(C)=O)[C@@]2(C)[C@]12CO2	0.0016µM*	0.0316µM*	.
CC1(C)CN=C(Nc2nc3ccccc3s2)S1	?	8.91µM*	-0.6%
C=C(C)C#N	5.3%	12.2%	.
SMILES	VP16 counter	RORg inh	Luc counter
CC(C)(C)c1cc([N+](=O)[O-])cc(C(C)(C)C)c1O	4.47µM*	14.1µM*	-4.0%
O=Cc1cn(Cc2ccccc2F)c2ccccc12	-14.5%[10 µM]	2µM*	-0.2%
CC1Cc2c(cnc3c2CN(C)CC3)CO1 (configuration not stated)	2.7%[10 µM]	-9.3%[10 µM]	.
CN(C)c1ccc(/C=C/c2cc[n+](C)c3ccccc23)cc1	0.0%[10 µM]	18.5%	12.6µM*
CC(C)C[C@H](NC(=O)[C@H](CC(C)C)NC(=O)[C@H](Cc1ccccc1)NC(=O)[C@@H](N)Cc1ccc(O)cc1)C(=O)N[C@@H](CCCN=C(N)N)C(=O)N[C@@H](CC(N)=O)C(=O)N1CCC[C@H]1C(=O)O	4.8%	5.0%	.
CCN(CC)S(=O)(=O)c1ccc(NN=C(C#N)C#N)cc1	?	2.4%	-2.8%
C=C[C@@H]1CN2CC[C@H]1CC2[C@H](O)c1ccnc2ccccc12 (some centres not stated)	.	.	2.4%[7.66 µM]
N[C@H](CP(=O)(O)O)C(=O)O	-2.1%	-6.0%	7.4%
CC12CC[C@H]3[C@@H](CCC4(O)C[C@H](O)CCC34/C=N/NC(=O)c3ccc(O)cc3)C1(O)CCC2C1=CC(=O)OC1 (some centres not stated)	10µM*	8.91µM*	.
S=C1NC2(CCCCC2)NC12CCCCC2	?	8.91µM*	.
Cc1cc(C(=O)C[N+]23CCN(CC2)CC3)c(C)n1-c1ccc(Br)cc1	-0.2%	14.0%	-4.1%
CCC(Cl)[N+](=O)[O-] (configuration not stated)	-7.3%	2.0%	.
CN(CC(=O)Nc1ccc(N2CCOCC2)cc1)CC(=O)Nc1cccc(C#N)c1	?	16.4%	-1.1%
CCCC[C@@H](C)[C@@H](OC(=O)C[C@@H](CC(=O)O)C(=O)O)[C@H](C[C@@H](C)CCCCCC[C@@H](O)C[C@H](O)[C@H](C)N)OC(=O)C[C@@H](CC(=O)O)C(=O)O	-9.2%	0.3%	.
